From the supplement of paper PMC13380429
Structures can show the parent of a compound that is named as a salt. Values without a mark were called inactive.

System: Vero E6 infected with SARS-CoV-2
Experiment: inhibition of SARS-CoV-2 cytopathic effect; higher = more antiviral protection, active = above 15
Settings: 48 h

Compound	inhibition of SARS-CoV-2 cytopathic effect (1 nM)	inhibition of SARS-CoV-2 cytopathic effect (8.33 nM)	inhibition of SARS-CoV-2 cytopathic effect (100 nM)	inhibition of SARS-CoV-2 cytopathic effect (833.33 nM)	inhibition of SARS-CoV-2 cytopathic effect (10000 nM)
N[C@@H](CSC(c1ccccc1)(c1ccccc1)c1ccccc1)C(=O)O [S-trityl-L-cysteine]	-0.89%	-0.64%	-2.17%	-0.68%	-1.72%
C[C@@H](O[C@H]1OCCN(Cc2n[nH]c(=O)[nH]2)[C@H]1c1ccc(F)cc1)c1cc(C(F)(F)F)cc(C(F)(F)F)c1 [aprepitant]	-2.6%	-2.93%	-3.21%	-4.32%	-6.5%
COc1cc2c(cc1C(F)(F)F)N(C(=O)Nc1cc(F)cc(-c3cccnc3)c1)CC2	1.91%	2.35%	0.87%	2.32%	2.45%
CCCN(CCc1cccs1)[C@H]1CCc2c(O)cccc2C1 [rotigotine]	0.32%	-0.89%	1.13%	-1.26%	-6.53%
Cc1nccc2[nH]c(=O)ccc12 [medorinone]	-1.14%	-4.65%	1.27%	-0.3%	-3.87%
Oc1cc2c(cc1O)[C@H](Cc1cccc3ccccc13)NCC2	1.2%	-0.02%	-0.84%	-0.78%	-2.59%
CCCCCCCCc1ccc(-c2ccc(C(=O)O)cc2)cc1	-0.05%	1.54%	1.52%	3.77%	1.83%
O=C(O)CCC(=O)Nc1ccc(S(=O)(=O)Nc2nccs2)cc1 [succinylsulfathiazole]	-0.25%	0.46%	0.51%	0.85%	-0.56%
O=C(O)C(F)(F)C(F)(F)C(F)(F)C(F)(F)C(F)(F)C(F)(F)C(F)(F)F [ammonium-perfluorocaprylate]	2.29%	-0.68%	0.56%	-0.2%	-2.3%
C[C@]12CC[C@@H](O)C[C@H]1CC[C@@H]1[C@@H]2CC[C@]2(C)C(=O)CC[C@@H]12 [3-alpha-hydroxy-5-beta-androstan-17-one]	-1.07%	1.38%	2.2%	3%	2.64%
CN=C(N)NCCC[C@H](N)C(=O)O [L-monomethylarginine]	-0.78%	-1.38%	0.7%	1.39%	-1.85%
CN(Cc1cnc2nc(N)nc(N)c2n1)c1ccc(C(=O)N[C@@H](CCC(=O)O)C(=O)O)cc1 [methotrexate]	-1.04%	-0.21%	-0.4%	2%	-1.41%
CS(=O)(=O)c1ccc(Cn2c3c(c4cc(F)cc(F)c42)CCCC3CC(=O)O)cc1 (stereo not given)	0.13%	-0.29%	-0.12%	1.36%	-1.55%
COc1cc2c(cc1OC)C(=O)C(CC1CCN(Cc3ccccc3)CC1)C2 (stereo not given) [donepezil]	-2.44%	-3.45%	-1.84%	-1.28%	-8.45%
O=c1cccc2n1C[C@@H]1CNC[C@H]2C1 [cytisine]	1.86%	0.43%	-2.65%	-1.32%	-2.16%
O=[N+]([O-])/N=C1\NCCN1Cc1ccc(Cl)nc1 [imidacloprid]	0.83%	5.02%	6.8%	5.42%	3.01%
CCOc1cc(N)c(Cl)cc1C(=O)NCC1CN(Cc2ccc(F)cc2)CCO1 (stereo not given) [mosapride]	0.88%	2.99%	3.38%	2.51%	6.25%
COc1ccc(CCC(=O)c2c(O)cc(O[C@@H]3O[C@H](CO)[C@@H](O)[C@H](O)[C@H]3O[C@@H]3O[C@@H](C)[C@H](O)[C@@H](O)[C@H]3O)cc2O)cc1O [Neohesperidin dihydrochalcone (Nhdc)]	-1.62%	-3.36%	-1.21%	0.9%	-1.64%
COc1cccc(-c2cc(F)ccc2[C@H]2Cc3nc(N)nc(C)c3C(=O)N2)n1	-0.35%	0.26%	-1.38%	-0.51%	-10.9%
CN(C)CC/C=C1/c2ccccc2COc2ccc(CC(=O)O)cc21 [Olopatadine hydrochloride (Opatanol)]	1.34%	1.55%	1.65%	6.26%	0.26%

Compound	inhibition of SARS-CoV-2 cytopathic effect (1 nM)	inhibition of SARS-CoV-2 cytopathic effect (8.33 nM)	inhibition of SARS-CoV-2 cytopathic effect (100 nM)	inhibition of SARS-CoV-2 cytopathic effect (833.33 nM)	inhibition of SARS-CoV-2 cytopathic effect (10000 nM)
O=c1[nH]c2ccccc2c(=O)n1CCCN1CCN(c2ccccc2)CC1 [pelanserin]	0.03%	1.75%	-0.08%	1.18%	0.03%
C=CC(=O)Nc1cccc(C)c1Nc1ncc2cc(-c3c(Cl)c(OC)cc(OC)c3Cl)ccc2n1	-1.66%	-0.88%	-0.76%	0.98%	3.67%
C=C1C[C@]23C[C@@]1(O)CC[C@H]2[C@@]12C=C[C@H](O)[C@@](C)(C(=O)O1)[C@H]2[C@@H]3C(=O)O	0.13%	0.82%	1.4%	2.17%	-0.14%
O=C(CCCN1CCC(O)(c2ccc(Br)cc2)CC1)c1ccc(F)cc1 [bromperidol]	3.91%	3.53%	2.65%	-0.17%	-3.61%
CCCCN(CCCC)CCC(O)c1cc2c(Cl)cc(Cl)cc2c2cc(C(F)(F)F)ccc12 (stereo not given) [halofantrine]	-1.32%	2.28%	3.05%	-1.63%	-1.68%
CN1C2CCC1CC(OC(c1ccccc1)c1ccc(Cl)cc1)C2 (stereo not given)	5.63%	6.26%	-1.76%	-2.87%	17.4% (active)
CCOc1ccc(NC(C)=O)cc1 [phenacetin]	0.72%	-3.1%	1.64%	0.87%	0.81%
CN1C(=O)C(N2CCCCC2)S/C1=C\C(=O)O (stereo not given) [ozolinone]	-4.09%	0.03%	4.18%	0.02%	-0.02%
Cc1cc(C)cc(OCC2CNC(=O)O2)c1 (stereo not given) [metaxalone]	-1.78%	-2.7%	-1.26%	1.04%	-0.42%
CC1(C)O[C@H]2CC(=O)OC[C@]23[C@H]2CC[C@@]4(C)[C@H](c5ccoc5)OC(=O)[C@H]5O[C@]54[C@]2(C)C(=O)C[C@@H]13 [limonin]	-0.51%	-0.42%	-2.25%	-1.69%	-2.49%
NC(=O)NO [hydroxyurea]	0.66%	-0.23%	0.03%	0.46%	1.29%
CCOc1ccc(Cc2nccc3cc(OCC)c(OCC)cc23)cc1OCC [ethaverine]	-8.51%	-11.9%	-9.06%	-7.91%	-8.28%
Cc1oc2ccccc2c1CNC(=O)NCc1cccs1	-0.41%	1.63%	0.18%	-0.46%	3.09%
CCC(=O)N1CCOc2c(cc(-c3ccc(OC)c(OC)c3)cc2OC[C@H]2CCCN(C)C2)C1	1.79%	8.72%	0.95%	1.75%	0.51%
OC(CCCN1CCCCC1)(c1ccccc1)c1ccccc1 [diphenidol]	-5.55%	-3.34%	-2.4%	-1.92%	-2.8%
CC(=O)Nc1ccc(C(=O)NC(C)(C)C)cc1	-4.86%	-3.67%	-1.32%	-3.41%	-0.2%
CN(CC(=O)O)C(=N)N [creatine]	-2.18%	1.25%	-2.37%	-1.57%	-4.4%
CC[C@H](CO)Nc1nc(Nc2cccc(-c3ccccn3)c2)c2ncn(C(C)C)c2n1	-2.32%	0.36%	0.93%	1.09%	-7.74%
CCc1c2c(nc3ccc(O)cc13)-c1cc3c(c(=O)n1C2)COC(=O)[C@]3(O)CC	1.57%	0.05%	-1.96%	-6.66%	-16.9%
CCOC(=O)OC(C)OC1=C(C(=O)Nc2ccccn2)N(C)S(=O)(=O)c2ccccc21 (stereo not given) [ampiroxicam]	1.01%	-0.58%	1.16%	2.1%	2.74%
